The text below walks through data of PubChem BioAssay (Tox21).

Assay [1] addresses Luciferin 4-monooxygenase (Photinus pyralis) (UniProt P08659). Kind of assay: qHTS assay to identify small molecule inhibitors of firefly luciferase (AID 1224835). Note: nearly all actives have a fitted effect of over 25% in size. A digest of the protocol: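 Quantitative HTS format; KM concentrations of both substrates. Purified P. pyralis FLuc activity quantified from luminescence images.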
On the technique in general: Quantitative high-throughput screening tests each substance at several concentrations.

Assay [2] is described as follows: qHTS assay to identify small molecule agonists of the constitutive androstane receptor (CAR) signaling pathway - cell viability counter screen (AID 1224836). Note: nearly all actives have a fitted effect of over 45% in size. A digest of the protocol:
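HepG2-CYP2B6-hCAR, 2500 cells/well, 4 h pre-incubation; cpd 15 conc + PK11195 0.75 uM final; 23 h, 37 C/5% CO2; CellTiter-Fluor, fluorescence.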

Assay [3] has as its target Nuclear receptor subfamily 1 group I member 3 (Homo sapiens) (UniProt Q14994). The assay can be described thus: qHTS assay to identify small molecule antagonists of the constitutive androstane receptor (CAR) signaling pathway (AID 1224838).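 Note: HepG2 cells stably expressing hCAR with CYP2B6 luciferase reporter stimulated by CITCO; nearly all actives have a fitted effect of over 40% in size.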 A digest of the protocol:
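Read-out: ONE-Glo luciferase luminescence after 30 min at room temperature. HepG2-CYP2B6-hCAR double-stable cells, compounds in 15-point titration plus 50 nM CITCO final, 24 h at 37 C/5% CO2.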

The target is the same in assay [4]. The assay can be described thus: qHTS assay to identify small molecule agonists of the constitutive androstane receptor (CAR) signaling pathway (AID 1224839).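 Note: HepG2 cells stably carrying human CAR and a CYP2B6 luciferase reporter; nearly all actives have a fitted effect of over 15% in size.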 Summed up: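 HepG2-CYP2B6-hCAR cells, 2500/well, 4 h pre-incubation; compounds 15 conc.; PK11195 0.75 uM final; 24 h, 37 C/5% CO2; ONE-Glo luciferase read.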
The nature of assay [5]: qHTS assay to identify small molecule agonists of the estrogen related receptor signaling pathway with the pleiotropic PPARgamma coactivator (PGC) from Tox21 10K library (AID 1224842). Note: nearly all actives have a fitted effect of over 15% in size. Summed up: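 PGC/ERR reporter cells (NTP line) were seeded 2,000 per well, rested 6 h at 37 C/5% CO2, then pin-dosed with compounds in DMSO for 18 h at 37 C; luciferase read by One-Glo luminescence after 30 min at room temperature.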

In assay [6] the target is Thyrotropin receptor (Homo sapiens) (UniProt P16473). The assay can be described thus: qHTS assay to identify small molecule agonists of the thyroid stimulating hormone receptor (TSHR) signaling pathway (AID 1224843; calls by dose curve; note: nearly all actives have a fitted effect of over 45% in size). A digest of the protocol: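 Using 15 concentrations per compound in triplicate, cAMP production was monitored in TSHR-HEK293 cells after 30 min compound incubation at RT; HTRF reagents followed, with fluorescence intensity recorded after 1 h.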
Chain of Thyrotropin receptor (Homo sapiens) (P16473 whole entry, looked up): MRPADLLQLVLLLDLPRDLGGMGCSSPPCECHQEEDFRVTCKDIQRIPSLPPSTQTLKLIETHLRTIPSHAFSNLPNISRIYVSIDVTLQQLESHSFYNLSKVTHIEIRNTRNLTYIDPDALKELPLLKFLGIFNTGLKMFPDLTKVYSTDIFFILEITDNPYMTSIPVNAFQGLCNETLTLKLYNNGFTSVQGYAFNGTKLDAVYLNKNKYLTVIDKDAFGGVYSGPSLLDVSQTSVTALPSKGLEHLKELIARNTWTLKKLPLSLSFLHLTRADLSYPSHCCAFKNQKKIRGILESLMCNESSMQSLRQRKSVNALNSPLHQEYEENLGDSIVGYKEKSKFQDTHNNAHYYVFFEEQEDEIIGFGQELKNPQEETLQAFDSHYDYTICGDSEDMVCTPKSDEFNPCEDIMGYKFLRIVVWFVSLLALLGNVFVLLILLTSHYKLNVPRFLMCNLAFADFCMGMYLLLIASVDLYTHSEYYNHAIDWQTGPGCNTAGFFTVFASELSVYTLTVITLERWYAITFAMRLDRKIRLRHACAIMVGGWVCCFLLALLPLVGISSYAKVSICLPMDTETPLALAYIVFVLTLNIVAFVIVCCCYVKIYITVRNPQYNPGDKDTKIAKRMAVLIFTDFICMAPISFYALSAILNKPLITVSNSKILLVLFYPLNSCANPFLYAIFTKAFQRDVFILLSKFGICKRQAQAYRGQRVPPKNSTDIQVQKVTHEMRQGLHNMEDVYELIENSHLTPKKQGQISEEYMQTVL

Assay [7] is described as follows: qHTS assay to identify small molecule agonists of the hypoxia (HIF-1) signaling pathway - cell viability counter screen (AID 1224844; calls by dose curve; note: nearly all actives have a fitted effect of over 50% in size). Summed up: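 CellTiter-Glo luminescence read-out, 30 min RT, taken in the same wells as the beta-lactamase HRE reporter assay; HRE-bla ME-180 cells, 0.5% dialyzed FBS, 17 hr compound treatment at 37C, 5% CO2.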
Assay [8] in a line: qHTS assay to identify small molecule agonists of the hypoxia (HIF-1) signaling pathway (AID 1224846; active = well fitted activation curve with a large enough effect in the signal ratio in the repeat runs, not every such curve was filed as active; the % refers to the signal ratio). A digest of the protocol:
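Beta-lactamase FRET read-out (CCF4-AM substrate) from ME-180 cells carrying an HRE-driven bla reporter, after 17 hrs compound exposure at 37C/5% CO2. Cells were seeded at 2,000 per well in 0.5% dialyzed FBS medium and preincubated 5 hrs.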

Assay [9] in a line: qHTS assay to identify small molecule antagonists of the estrogen related receptor (ERR) signaling pathway from Tox21 library (AID 1224848). Note: nearly all actives have a fitted effect of over 50% in size. Note: potency is the fitted concentration of half-maximal effect. A digest of the protocol: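 Tox21 10K compounds in DMSO tested for ERR pathway antagonism in NTP's ERR cell line; 18 h, 37 C exposure; ONE-Glo luminescence.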
Assay [10] in a line: qHTS assay to identify small molecule agonists of the estrogen related receptor (ERR) signaling pathway from Tox21 library (AID 1224849; calls by dose curve; note: nearly all actives have a fitted effect of over 15% in size). The conditions noted are these: ERR reporter cell line, ONE-Glo luciferase, 18 h; at 92.4 µM (top of the series) unless noted. A digest of the protocol:
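Luminescence readout (ONE-Glo, 30 min RT) after 18 h compound exposure at 37 C of NTP-supplied ERR reporter cells; cells were plated 6 h before compound addition by pin tool.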

The nature of assay [11]: A CellTox Green Cytotoxicity Assay to monitor cytotoxicity in HEK293 cells - 0 hour (AID 1224869). Note: nearly all actives have a fitted effect of over 50% in size. Summed up: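 Read-out: fluorescence of a cell-impermeant cyanine dye staining DNA of dead cells, proportional to cytotoxicity. HEK293, 600 cells/well with reagent, compound (23 nL DMSO) added after 5 h; reads at 0, 8, 16, 24, 32, 40 h.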
Assay [12] in a line: qHTS RealTime-Glo MT Cell Viability Assay in HepG2 cells - 40 hour (AID 1224870). Note: nearly all actives have a fitted effect of over 50% in size. Summed up: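 HepG2 cells mixed with RealTime-Glo MT reagents (NanoLuc plus cell-permeant prosubstrate) were seeded at 600 cells/well, incubated 5 h at 37 C/5% CO2, then pinned with compounds in DMSO; nonlytic luminescence tracked viability during 40 h treatment.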
The nature of assay [13]: qHTS assay to identify small molecule antagonists of the estrogen related receptor signaling pathway with the pleiotropic PPARgamma coactivator (PGC) from Tox21 10K library - cell viability counter screen (AID 1224840; active = well fitted cell-killing curve with a large enough effect in the repeat runs, not every such curve was filed as active; note: nearly all actives have a fitted effect of over 40% in size). A digest of the protocol:
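Fluorescence read-out of CellTiter-Fluor viability reagent, added after cells had been exposed to compound in DMSO for 17.5 h at 37 C; 30 min development at 37 C/5% CO2. Cells: PGC/ERR line, 2,000/well.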

A short description of assay [14]: qHTS assay to identify small molecule antagonists of the estrogen related receptor signaling pathway with the pleiotropic PPARgamma coactivator (PGC) from Tox21 10K library (AID 1224841; call rule not given here). A digest of the protocol: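 Luminescence read-out (One-Glo luciferase reagent, 30 min at room temperature) from PGC/ERR cells exposed to DMSO-dissolved test compounds for 18 h at 37 C; cells, 2,000 per well, had been preincubated 6 h before compound transfer.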

Assay [15] in a line: qHTS assay to identify small molecule agonists of H2AX (AID 1224845; active = well fitted activation curve with a large enough effect in the signal ratio in the repeat runs, not every such curve was filed as active; the % refers to the signal ratio). Summed up: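 Wild-type CHO-K1 cells plated overnight, then exposed 3 hr at 37C to compounds at 15 concentrations (0.76% DMSO). Lysed, then HTRF anti-pH2AX(S139)-cryptate/anti-H2AX-d2 detection after 24 hr at room temperature; emissions 665 and 620 nm.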
Assay [16] in a line: qHTS assay to identify small molecule agonists of H2AX - cell viability counter screen (AID 1224847; calls by dose curve; note: top concentration of the series differs between compounds; nearly all actives have a fitted effect of over 30% in size). Summed up: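 Cells plated first: CHO-K1, 1000 per well in 10% FBS medium, incubated overnight at 37C. Then 15-point compound titration added (final DMSO 0.76%) for 3 hr. Finally CellTiter-Glo added and luminescence read.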
Assay [17] is described as follows: qHTS RealTime-Glo MT Cell Viability Assay in HepG2 cells - 24 hour (AID 1224867). Note: nearly all actives have a fitted effect of over 50% in size. Summed up:
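Luminescence read-out: viable HepG2 cells reduce a prosubstrate to a NanoLuc substrate, giving a signal proportional to live cell number. Reads taken at 0, 8, 16, 24, 32 and 40 h of compound exposure at 37 C.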

The nature of assay [18]: qHTS assay to identify small molecule antagonists of the constitutive androstane receptor (CAR) signaling pathway - cell viability counter screen (AID 1224837). Note: nearly all actives have a fitted effect of over 45% in size. A digest of the protocol: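 Read-out: CellTiter-Fluor fluorescence after 23 hr at 37 C/5% CO2. Cells: HepG2 double-stable for hCAR and CYP2B6-2.2kb. Compounds tested at 15 concentrations in the presence of CITCO, final concentration 50 nM.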

Assay [19] is described as follows: qHTS RealTime-Glo MT Cell Viability Assay in HEK293 cells - 32 hour (AID 1224868). Note: nearly all actives have a fitted effect of over 50% in size. Note: potency is the fitted concentration of half-maximal effect. A digest of the protocol:
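Nonlytic real-time viability readout: viable cells convert prosubstrate to NanoLuc substrate, giving luminescence proportional to live cell number. HEK293, 600 cells/well, compound added after 5 h, continuous culture at 37 C.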

Unmarked numbers belong to inactive results. Results filed as inconclusive are left out. The source made the active and inactive calls. Unless noted, calls come from the whole dose curve; as a rule, active = well fitted curve in the direction sought with a large enough effect in the repeat runs; inconclusive = weak or mixed curves; inactive = no such curve, though single readings can be large; an effect the other way counts as inactive or inconclusive.
% is set by controls: 0 for no effect and ±100 for the full control effect.

Chain of Luciferin 4-monooxygenase (Photinus pyralis) (P08659 whole entry, looked up): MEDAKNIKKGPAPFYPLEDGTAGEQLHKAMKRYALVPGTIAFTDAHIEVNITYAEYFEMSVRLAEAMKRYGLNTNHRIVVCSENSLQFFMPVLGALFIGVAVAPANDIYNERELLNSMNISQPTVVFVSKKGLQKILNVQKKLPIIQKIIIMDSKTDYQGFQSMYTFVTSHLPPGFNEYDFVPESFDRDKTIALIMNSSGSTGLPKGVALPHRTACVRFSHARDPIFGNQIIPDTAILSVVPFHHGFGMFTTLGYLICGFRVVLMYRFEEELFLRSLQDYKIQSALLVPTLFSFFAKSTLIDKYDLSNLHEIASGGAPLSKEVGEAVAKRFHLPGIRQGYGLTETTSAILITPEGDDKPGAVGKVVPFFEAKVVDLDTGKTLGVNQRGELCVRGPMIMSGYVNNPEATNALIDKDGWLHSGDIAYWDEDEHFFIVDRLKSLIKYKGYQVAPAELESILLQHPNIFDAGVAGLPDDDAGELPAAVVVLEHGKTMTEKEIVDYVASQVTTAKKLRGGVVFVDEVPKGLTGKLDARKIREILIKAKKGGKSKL
Chain of Nuclear receptor subfamily 1 group I member 3 (Homo sapiens) (Q14994 whole entry, looked up): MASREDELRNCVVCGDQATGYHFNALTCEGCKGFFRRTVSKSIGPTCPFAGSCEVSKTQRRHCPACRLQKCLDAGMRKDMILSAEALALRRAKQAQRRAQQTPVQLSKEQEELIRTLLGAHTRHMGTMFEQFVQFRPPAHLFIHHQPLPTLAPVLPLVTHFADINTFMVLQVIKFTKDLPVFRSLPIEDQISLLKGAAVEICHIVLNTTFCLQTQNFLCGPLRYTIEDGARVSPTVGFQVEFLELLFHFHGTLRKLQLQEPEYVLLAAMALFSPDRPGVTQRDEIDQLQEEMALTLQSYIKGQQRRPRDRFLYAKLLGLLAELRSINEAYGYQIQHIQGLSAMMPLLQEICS

Consider `O=Cc1ccc(Cl)c([N+](=O)[O-])c1`, for which the Potency entry in assay [1], in assay [2], in [3], in [4], in [5] and in assay [6] was “inactive” each time. The Potency entry in [7], in [11] and in assay [12] was “inactive” in each case. Moreover, the compound was classed as inactive in [8]. Moreover, the Potency in assay [9] was 54.5 µM (active). In assay [10], the activity change, positive = activation is -38.6%.

`CCn1nc(Cc2ccccc2)cc1C1CCN(C[C@H]2C[C@H](N(C)[C@@H](C(=O)O)C(C)C)C[C@@H]2c2cccc(F)c2)CC1`: the Potency entry in [2], in assay [3], in assay [4], in assay [13], in assay [14] and in assay [5] was “inactive” each time. Also, the Potency result in assay [6], in assay [7], in assay [15], in [16], in [11] and in assay [12] was “inactive” throughout. The compound was classed as inactive in assay [8] and in assay [17]. Moreover, the activity change, positive = activation in assay [10] is -18.7%.

On to `CC(C)(Cc1c[nH]c2ccccc12)NCC(O)COc1ccccc1C#N` (stereo unspecified), for which the Potency result in assay [1], in [2], in assay [18], in [13], in [5] and in assay [7] was “inactive” each time. Further, the Potency entry in assay [15], in assay [16], in assay [9], in [11] and in assay [12] was “inactive” in each case. In addition, in [8], the compound was classed as inactive. The activity change, positive = activation in assay [10] is -15.2% [at 42.5 µM]. The Potency in assay [19] is 16.9 µM (active).

`CC(CN=Cc1ccccc1O)N=Cc1ccccc1O` (stereo unspecified): the Potency entry in assay [1], in assay [2], in assay [3], in [4], in assay [13] and in [7] was “inactive” throughout. The Potency result in [15], in assay [16], in [19] and in [11] was “inactive” throughout. The call in assay [8] and in assay [17] was inactive.

Take `CC(CC(C#N)(c1ccccc1)C(C)C)N(C)C` (stereo unspecified): the Potency result in assay [1], in assay [2], in assay [3], in assay [4], in assay [13] and in [14] was “inactive” throughout. Moreover, the Potency entry in [5], in [6], in [7], in assay [15], in assay [16] and in assay [9] was “inactive” each time. In addition, the Potency entry in assay [19] and in assay [12] was “inactive” each time. The compound was called inactive in assay [8] and in assay [17]. Besides, in assay [10], the activity change, positive = activation is 2.64% [at 42.5 µM].

On to `COc1ccc(/C(C)=C/C(=O)O)c(OC)c1`, for which the Potency result in [2], in assay [18], in assay [13], in assay [14], in assay [5] and in assay [6] was “inactive” each time. The Potency result in assay [7], in assay [15], in assay [16], in assay [9], in [19] and in assay [11] was “inactive” throughout. Also, the Potency result in [12] is “inactive”. Moreover, the compound was classed as inactive in [8]. The activity change, positive = activation in assay [10] was 8.11% [at 42.5 µM].

For `COC(=O)/C=C/C(C)=C\C=C\C(C)=C\C=C\C=C(C)\C=C\C=C(C)\C=C\C(=O)O`, the Potency entry in assay [2], in assay [18], in [3], in assay [13], in assay [14] and in [5] was “inactive” each time. The Potency result in assay [6], in assay [7], in assay [15], in assay [16], in assay [9] and in assay [19] was “inactive” throughout. Also, in [12], the Potency result was “inactive”. In addition, the compound was called inactive in [8]. Further, the activity change, positive = activation in assay [10] was 4.73%.

As to `CC(=O)Nc1ccccc1O`, the Potency entry in assay [2], in [18], in [3], in [4], in [13] and in assay [5] was “inactive” each time. Further, the Potency result in assay [6], in assay [7], in assay [15], in assay [9], in [19] and in assay [11] was “inactive” in each case. In assay [12], the Potency result was “inactive”. Also, the compound was called inactive in assay [8] and in [17]. For the same compound, in assay [10], the activity change, positive = activation was -0.899%.
